# About 83,000 compounds went through this panel and 20% of them were active in at least one assay; those are over-represented in the sample as a whole.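 Growth was measured after 48 h exposure to one concentration of compound in 96-well plates. Values under 10 count as active.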 A number with no mark means an inactive call. Activity calls are given as the source filed them.
# Experiments:
# Test in all cases: NCI-60 one-dose screen, 48 h (100 = growth as untreated, 0 = no growth, -100 = all killed)
# Conditions in all cases: 10 µM
# SN12C renal = test system: SN12C renal
# UO-31 renal = test system: UO-31 renal
# TK-10 renal = test system: TK-10 renal
# ACHN renal = test system: ACHN renal
# CAKI-1 renal = test system: CAKI-1 renal
# A498 renal = test system: A498 renal
# CCRF-CEM leukemia = test system: CCRF-CEM leukemia
# MOLT-4 leukemia = test system: MOLT-4 leukemia
# SR leukemia = test system: SR leukemia
# RPMI-8226 leukemia = test system: RPMI-8226 leukemia
# OVCAR-8 ovarian = test system: OVCAR-8 ovarian
# OVCAR-5 ovarian = test system: OVCAR-5 ovarian
# OVCAR-4 ovarian = test system: OVCAR-4 ovarian
# SK-OV-3 ovarian = test system: SK-OV-3 ovarian
# IGROV1 ovarian = test system: IGROV1 ovarian
# OVCAR-3 ovarian = test system: OVCAR-3 ovarian
# HS 578T breast = test system: HS 578T breast
# EKVX NSCLC = test system: EKVX NSCLC
# NCI/ADR-RES ovarian = test system: NCI/ADR-RES ovarian
SMILES,growth (SN12C renal),growth (UO-31 renal),growth (TK-10 renal),growth (ACHN renal),growth (CAKI-1 renal),growth (A498 renal),growth (CCRF-CEM leukemia),growth (MOLT-4 leukemia),growth (SR leukemia),growth (RPMI-8226 leukemia),growth (OVCAR-8 ovarian),growth (OVCAR-5 ovarian) [%],growth (OVCAR-4 ovarian),growth (SK-OV-3 ovarian),growth (IGROV1 ovarian),growth (OVCAR-3 ovarian),growth (HS 578T breast),growth (EKVX NSCLC),growth (NCI/ADR-RES ovarian)
Cc1cnc(C=O)c2cccc([N+](=O)[O-])c12,86.8%,43.5%,108%,85.8%,86.3%,106%,11.5%,61%,16.5%,68.1%,87.3%,95,82.1%,99.6%,95.9%,101%,94.9%,–,–
CN(C)c1ccc2c(c1)OC(N)=C(C#N)C2c1ccc2c(c1)CCCN2C (centres undefined),–,51.4%,70.3%,–,40%,-8.42% (active),24.5%,35.8%,29.5%,34.5%,30.9%,78.2,56.3%,–,–,3.67% (active),20.1%,34.5%,0.712% (active)
COc1ccc(C2C=C(c3ccc(Cl)cc3)N=C3SC=CN32)c(Br)c1 (centres undefined),67.6%,84.3%,83.5%,–,54.1%,89.7%,71.7%,53.1%,59.2%,52.3%,67.3%,98.2,80.9%,117%,98.1%,60.5%,94.8%,–,89.9%
Fc1ccc2[nH]c3c(NCCCN4CCOCC4)ncnc3c2c1,63.8%,45.9%,12.7%,23.9%,25.2%,130%,74.7%,83.1%,52.1%,46.4%,68.3%,85.6,-38.6% (active),33.4%,50.8%,59.7%,–,–,72.7%
Cc1cc(O)c(C2=NN(c3ccc(S(N)(=O)=O)cc3)C(c3ccc(N(C)C)cc3)C2)c(C)c1Cl (centres undefined),74.8%,–,113%,88.6%,–,74.3%,28%,27.3%,25.5%,-22.2% (active),75.2%,96.8,58.8%,106%,34.1%,80.3%,82.5%,51.1%,85.6%
COc1cc(C2C=C(c3ccc(Cl)c(Cl)c3)N=C3SC(C)=CN32)cc(OC)c1OC (centres undefined),92.3%,55.2%,94.7%,90.3%,67.3%,74%,36.7%,46.2%,-11.9% (active),-16.1% (active),73.1%,93.2,67.8%,–,85.6%,79.8%,100%,–,81.3%
O=C(CCl)N1c2ccccc2Sc2ccc3ccccc3c21,-49.1% (active),-89.8% (active),-57.7% (active),–,-52.8% (active),-90.2% (active),-15.1% (active),-9.38% (active),-11.4% (active),-47.3% (active),-24.2% (active),21,-41.9% (active),17.6%,-71.2% (active),-82.5% (active),-0.68% (active),–,-25.8% (active)
O=C(Nc1cccc(F)c1)Nc1cccc(Cl)c1,–,87.1%,116%,88.1%,88.8%,36.7%,84.4%,4.94% (active),49.9%,66.6%,78.6%,94.9,87.2%,114%,111%,14.4%,97.3%,–,89.1%
CC(C)c1[nH]nc2c(NCc3ccc(-c4ccccn4)cc3)nc(SCCN(C)C)nc12,–,16.7%,6.52% (active),7.84% (active),18.9%,-66.3% (active),1.67% (active),-8.11% (active),-10.3% (active),-14.4% (active),13.9%,21.4,-1.82% (active),8.24% (active),16.2%,4.83% (active),21.4%,-5.89% (active),7.1% (active)
FC(F)(F)c1ccc(-c2nc(-c3nc4cc(Cl)c(Cl)cc4[nH]3)c3ccccn23)cc1,–,58.5%,16.7%,63.6%,83.9%,38.5%,81.6%,63.5%,84.2%,71.5%,63.3%,88.6,4.24% (active),38%,66.3%,52.7%,3.78% (active),–,63.5%
FC(F)(F)c1ccc(-c2cnc(Br)nc2NC2CCCCCC2)cc1,21.9%,34.7%,36.6%,10.4%,72.6%,81.3%,28.5%,57%,51%,-4.63% (active),24.1%,63.2,22.6%,71.6%,36.1%,10.8%,53.4%,–,77.9%
CCOC(=O)C(=O)Cc1cccnn1,99.9%,82.9%,101%,103%,103%,113%,91.7%,93.4%,101%,102%,103%,103,102%,106%,109%,122%,133%,–,104%
CCOC(=O)c1ccc(NC(=O)Nc2nncs2)cc1,–,34.1%,45.1%,–,24.9%,-13.3% (active),–,11.7%,9.88% (active),6.49% (active),10.8%,42.4,49.9%,3.12% (active),16.5%,-32.7% (active),25.3%,–,–
